In PubChem BioAssay AID686979 (National Center for Advancing Translational Sciences (NCATS), 2013) one finds Potency and activity change, negative = growth inhibition data, which are given here for 101 compounds.

Screen size: about 420,000 compounds; about 50,000 (12%) were called active. A call without a number means that no potency is given here. Inconclusive results (about 26%) are left out. This excerpt belongs to a sample that is enriched for actives. Unmarked numbers belong to inactive results. The call rests on the fitted dose curve; in most records, active means well fitted inhibition curve with a large enough effect; inconclusive means small, poorly fitted or top-dose-only effect; inactive means flat fitted curve, though single readings scatter.
Potency means the concentration at half of the fitted maximal effect.

This assay can be described thus: qHTS for Inhibitors of human tyrosyl-DNA phosphodiesterase 1 (TDP1): qHTS in cells in presence of CPT. Further: nearly all actives have a fitted effect of over 55% in size. The note with it: chicken DT40 Tdp1-/-;hTDP1 cells + 20 nM CPT, ATP luminescence, 48 h; series mostly up to 46.2 µM. The procedure, abridged: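 Cell growth measured by CellTiter-Glo luminescence after a minimum 48 h, 37 C compound exposure with 20 nM CPT in Tdp1-knockout DT40 cells stably expressing hTDP1, seeded 400/well; qHTS titration format.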
A general note: In qHTS, concentration-response curves come from the screen itself.
As to `CC(=O)Nc1cccc(C(=O)OCC(=O)NCc2cc(C)c(O)c(C)c2)c1`, the Potency result was “inactive”. On to `Cc1c(/C=N\NC(=O)c2cc3ccccc3o2)c2ccccc2n1C`, for which the Potency was 3.66 µM (active).

In the case of `Cc1n[nH]c(=O)c2c1nnn2Cc1ccc(F)cc1`, the Potency result is “inactive”. With `O=C(CCN1C(=O)c2ccccc2C1=O)NCCCn1ccnc1`, the Potency result is “inactive”.

`O=C(COC(=O)/C=C/c1cccs1)NC1CCCCC1`: the Potency result is “inactive”.

In the case of `Cn1cccc1/C=N/NC(=O)c1ccc(OC(F)(F)C(F)F)cc1`, the Potency result was “inactive”. As for `CCN1CCN(c2ccc(/C=C/c3ccnc4ccccc34)cc2)CC1`, the Potency is 11.2 µM (active). With `CC(=O)Nc1cccc(C(=O)OCN2C(=O)c3ccccc3C2=O)c1`, the Potency result was “inactive”.

As for `CCc1nc2cc(C(=O)NCC3CCS(=O)(=O)C3)cc(NC(=O)c3ccccc3OC)c2n1C` (stereo unspecified), the activity change, negative = growth inhibition was 6.63% [at 9.04 µM]. On to `CCc1ccc(NS(=O)(=O)c2ccc3[nH]cc(C(=O)NCCc4cccc(C)c4)c(=O)c3c2)cc1`, for which the Potency entry was “inactive”.

As to `CC(C)[C@H](CO)Nc1nc(Nc2cc(N)cc(Cl)c2)c2ncn(C(C)C)c2n1`, the Potency is 4.73 µM (active). For `O=C(NCc1ccccc1)C1c2ccccc2OCC(=O)N1CCCN1CCOCC1` (stereo unspecified), the Potency entry was “inactive”. On the same count and under the same terms, the entry for `CCSc1ncc(Cl)c(C(=O)Nc2c(C(=O)c3ccccc3)oc3ccccc23)n1` is “inactive”; for `COc1ccc(NC(=O)NCCN2CCN(c3ccc(C)cc3)CC2)c(Cl)c1` it is “inactive”.

With `CCOC(=O)C1CCCN(S(=O)(=O)c2ccc(-n3cnnn3)c(C)c2)C1` (stereo unspecified), the Potency entry was “inactive”. Take `OC(COc1ccc2ccccc2c1)CN1CCOCC1` (stereo unspecified): the Potency result was “inactive”. Same read-out and setting: the entry for `Cc1ccc2c(c1)C(O)(CC(=O)c1cccc(-n3cccc3)c1)C(=O)N2` (stereo unspecified) is “inactive”. `CCc1cccc(C)c1NC(=O)COC(=O)CNC(=O)c1cccs1`: the Potency result is “inactive”. Regarding `Cc1nc2ccc(C(=O)N/N=C/c3ccc(O)cc3)cc2[nH]1`, the Potency entry is “inactive”. With `CC(C)(C)NC(=O)Cn1c(SCC(=O)Nc2nccs2)nc2ccccc21`, the Potency entry is “inactive”. `CCN1CCN(CCCNC(=O)c2ccc3c(c2)sc2nc(-c4ccc(OC)cc4)cn23)CC1`: the Potency was 0.92 µM (active).

`CCn1c(=O)cc(O)c2ccccc21`: the Potency entry is “inactive”. With `Fc1ccccc1Cc1ccc(Cl)nn1`, the Potency entry is “inactive”.

Consider `S=C(NNC(=S)NC1CC2C=CC1C2)NC1CC2C=CC1C2` (stereo unspecified), for which the Potency result is “inactive”. On the same count and under the same terms, the result for `CN(CCC1CCOCC1)C(=O)CC1C(=O)NCCN1Cc1cccc(F)c1` (stereo unspecified) reads “inactive”. `COC(=O)C(C)n1cnc2c(nnn2-c2cccc(Cl)c2)c1=O` (stereo unspecified): the Potency entry was “inactive”. Consider `CSc1ccccc1NC(=O)CN(C)CC(=O)Nc1cccc(Br)c1`, for which the Potency result is “inactive”.

Turning to `COc1ccc(N2CCN(c3nc(-c4ccccc4F)nc4ccccc34)CC2)cc1`, the Potency is 20.6 µM (active). With `CN(C)c1ccc(/C=N/NC(=O)c2ccc(Cn3cc(Br)cn3)o2)cc1`, the Potency entry is “inactive”. Consider `COc1cccc(-n2ccn(CC(=O)NCc3ccc(C)cc3)c(=O)c2=O)c1`, for which the Potency result is “inactive”. Same read-out and setting: the figure for `O=C(c1cc(Cl)cc(Cl)c1)N1CCC(=O)N(C(COCc2ccccc2)Cc2ccccc2)CC1` (stereo unspecified) is 13 µM (active); for `CC1CCCCC1NC(=O)COC(=O)Cc1ccc(Cl)cc1` (stereo unspecified) it is “inactive”.

In the case of `COCCCN1C(=O)C(CC(=O)NCc2cccs2)CC(C(=O)N2CCOCC2)=C1C` (stereo unspecified), the Potency result was “inactive”. With `Cc1cccc(-c2nc(SCC(=O)Nc3cc(C)on3)c3c(=O)n(C)c(=O)n(C)c3n2)c1`, the Potency result was “inactive”. Regarding `Cc1cc(C)cc(Oc2nc3c(C)cccn3c(=O)c2/C=C(\C#N)C(=O)NC2CCS(=O)(=O)C2)c1` (stereo unspecified), the Potency is 16.4 µM (active). Regarding `COc1ccc(-c2noc(CNC(=O)C(C)Oc3ccccc3)n2)cc1` (stereo unspecified), the Potency result was “inactive”. Still for that read-out and setting: the entry for `Cc1ccc(NC(=O)C(C)OC(=O)Cc2c[nH]c3ccccc23)cc1S(=O)(=O)N1CCOCC1` (stereo unspecified) is “inactive”; for `COc1ccc(C(C(=O)NCC2CCCO2)N(C(=O)Cn2nnc3ccccc32)c2ccc(NC(C)=O)cc2)cc1OC` (stereo unspecified) it is “inactive”; for `FC(F)(F)c1nc(-c2ccccc2)ncc1-c1nnnn1-c1ccccc1` it is 20.6 µM (active). Take `CCCCC[C@@H]1C=C(C(=O)OCC)[C@H](c2ccccc2)N1S(=O)(=O)c1ccc(C)cc1`: the Potency was 14.6 µM (active).

`CC1(C)Oc2ccc3ccc(=O)oc3c2/C(=N/O)C1=O`: the Potency entry is “inactive”. On the same count and under the same terms, the entry for `Cc1ccc(CN2CCN(c3ccccc3Cl)CC2)o1` is “inactive”. For the compound `COc1ccc(Cl)cc1N(CC(=O)N1CCCCC1)S(C)(=O)=O`, the Potency entry was “inactive”. As to `O=C1CCN(C(=S)NCCc2ccccc2)CC1`, the Potency result was “inactive”. As for `CCC(=O)N1CCc2cc(Br)c(S(=O)(=O)NCCN3CCCCC3CC)cc21` (stereo unspecified), the Potency entry was “inactive”. `O=C(NCc1cccc(Cl)c1)C1CCN(c2nnc(N3CCCC3=O)s2)CC1`: the Potency entry was “inactive”. Turning to `COc1ccc(C2=NOC(C(=O)NCc3ccco3)C2)cc1OC` (stereo unspecified), the Potency is 2.59 µM (active). Take `Cc1ccc2c(c1)C1CN(C)CCC1N2C(=O)c1ccccc1NS(=O)(=O)c1ccc(F)cc1C` (stereo unspecified): the Potency entry was “inactive”.

With `C#CCOCCOCCOCCNc1nc(N2CCN(C(=O)C([C@@H](C)CC)n3cc(C(N)COC(=O)C(F)(F)F)nn3)CC2)nc(N2CCN(C(=O)[C@H](CCCCN)n3cc(C(N)CC(C)C)nn3)CC2)n1` (stereo partly specified), the Potency entry was “inactive”. Turning to `CC(OC(=O)c1cccnc1Cl)C(=O)NC1CCCCC1` (stereo unspecified), the Potency entry was “inactive”.

In the case of `NS(=O)(=O)c1ccc(CNC(=S)NC(=O)c2ccco2)cc1`, the Potency entry is “inactive”. Regarding `COc1cccc(Cn2c(=O)c(CCc3ccccc3)nc3cnc(N(C)C)nc32)c1`, the Potency entry is “inactive”. `O=C(N/N=C/c1cccc(OC(=O)c2ccc([N+](=O)[O-])cc2)c1)c1cccnc1`: the Potency entry is “inactive”. Still for that read-out and setting: the result for `CC(C)(C)c1ccc(C(=O)NCCn2c(N)c(C#N)c3nc4ccccc4nc32)cc1` reads 23.1 µM (active); that for `NS(=O)(=O)c1ccc(CCNC(=O)CN2C(=O)c3ccccc3S2(=O)=O)cc1`, “inactive”.

As for `CC1(C)Cc2c(cnn2-c2cccc(F)c2)C(NC(=O)c2cc[n+]([O-])cc2)C1` (stereo unspecified), the Potency result was “inactive”. For the compound `CCCn1c(N)c(N(CCOC)C(=O)C2CCCC2)c(=O)[nH]c1=O`, the Potency result was “inactive”. For the compound `O=C(CCCn1c(SCC(=O)c2ccccc2)nc2ccccc2c1=O)NCC1CCCO1` (stereo unspecified), the Potency was 16.4 µM (active). For `O=C(COC(=O)c1ccncc1)c1ccccc1`, the Potency entry is “inactive”.

As for `O=C(NCCN1CCCC(O)C1)c1cc(COc2c(F)cccc2F)on1` (stereo unspecified), the Potency result is “inactive”.

Consider `COc1ccccc1C1C(C(N)=O)=C(C)Nc2nc(CCCO)nn21` (stereo unspecified), for which the Potency result was “inactive”.

In the case of `COc1ccc(OC)c(Nc2nc(-c3ccc(O)c(O)c3)cs2)c1`, the Potency is 0.82 µM (active). Consider `O=C(O)CCc1cccnc1`, for which the Potency entry was “inactive”. On to `CCOC(=O)c1ccc(-c2ccc(/C=C(\C#N)C(=O)Nc3ccc(C)cc3)o2)cc1`, for which the Potency is 9.2 µM (active). Still for that read-out and setting: the result for `CCn1c(Cc2ccccc2)nnc1SCc1nc2ccccc2c(=O)[nH]1` reads “inactive”. On the same count and under the same terms, the result for `COC(=O)c1cc(-c2cccs2)nc2ccccc12` reads “inactive”; that for `COc1ccc(Br)cc1CNC(=O)c1cc(=O)[nH]c2ccc(S(=O)(=O)N3CCCC3)cc12`, “inactive”; that for `COC(=O)c1ccc(CNC(=O)C2CCC(=O)N(Cc3ccccn3)C2)cc1` (stereo unspecified), “inactive”. As to `CCNS(=O)(=O)c1cc(-c2nnc(Nc3cccc(C(F)(F)F)c3)c3ccccc23)ccc1C`, the Potency was 5.8 µM (active).

As for `CCCC(=O)N1CCC1(C)C(=O)NS(=O)(=O)c1ccc(Cl)cc1` (stereo unspecified), the Potency entry was “inactive”. On the same count and under the same terms, the entry for `CCOc1cc(C(=S)N2CCOCC2)ccc1OS(=O)(=O)c1ccc(Br)cc1` is “inactive”; for `Cn1c(=O)c2c(ncn2CC(COCc2ccccc2Cl)OCc2ccccc2Cl)n(C)c1=O` (stereo unspecified) it is 25.9 µM (active). Still for that read-out and setting: the result for `CCCCC(c1nnnn1CS(=O)(=O)c1ccc(C)cc1)N1CCC(C(N)=O)CC1` (stereo unspecified) reads “inactive”; that for `CC1CN(CC(=O)NC(C)c2ccccc2)CC(C)O1` (stereo unspecified), “inactive”. Consider `Nc1nnc(SCC(=O)OCc2ccc(Cl)c(Cl)c2)s1`, for which the Potency result was “inactive”. Consider `Cn1c(=O)c2sccc2n2c(CCC(=O)NCc3ccccc3Cl)nnc12`, for which the Potency result is “inactive”. For `COc1ccc(OCC(O)CN(C)C(=O)C(C)Oc2ccccc2)cc1` (stereo unspecified), the Potency result was “inactive”. For the compound `O=C(O)c1ccccc1-c1ccccc1C(=O)Nc1ccccc1Br`, the Potency entry was “inactive”. On to `CC(=O)c1cccc(OCC(=O)OCC(=O)Nc2cc(S(=O)(=O)N3CCCCC3)ccc2C)c1`, for which the Potency entry is “inactive”. With `O=C(Nc1cccc(C(=O)NC2CC2)c1)c1ccc(F)c(S(=O)(=O)N2CCOCC2)c1`, the Potency entry is “inactive”.

With `CCOC(=O)c1ccc(NC(=O)CCS(=O)(=O)c2ccc(C)cc2)cc1`, the Potency was 18.4 µM (active). On to `COc1cc2[nH]c(O)c(C=O)c2cc1OC`, for which the Potency entry was “inactive”.

On to `COc1ccccc1N1CCN(C(=O)c2ccc(NC3=NC4CS(=O)(=O)CC4S3)cc2)CC1` (stereo unspecified), for which the Potency entry was “inactive”.

For `COc1ccc(CC(=O)Nc2ccc3c(c2)CCC3)cc1S(=O)(=O)N1CCOCC1`, the Potency result is “inactive”. As to `CC(=O)N/C(=C/c1ccc(OC(F)F)cc1)C(=O)O`, the Potency entry is “inactive”. Regarding `CC1CCN(S(=O)(=O)c2ccc(S(=O)(=O)NCc3cccnc3)cc2)CC1`, the Potency entry was “inactive”. Turning to `CN(Cc1cn(Cc2ccc(C(F)(F)F)cc2)nn1)C1CN(Cc2cn(Cc3ccc(C(F)(F)F)cc3)nn2)S(=O)(=O)C1` (stereo unspecified), the Potency is 6.51 µM (active). With `Cc1ccc(OCCOCCOc2ccc(Br)cc2/C=N\NC(=O)c2ccncc2)cc1`, the Potency is 18.4 µM (active). The same measure, in the same setting: the result for `Cc1ccc(S(=O)(=O)NCCC(=O)NC2CCN(Cc3ccccc3)CC2)cc1` reads “inactive”. Same read-out and setting: the entry for `CC(C)(C)C(=O)COC(=O)c1cc(S(=O)(=O)N2CCCCC2)ccc1N1CCOCC1` is “inactive”; for `O=C(NNC(=S)NCCCN1CCOCC1)c1ccncc1` it is “inactive”. For the compound `O=C(CC1C(=O)NCCN1Cc1ccc(-c2ccccc2)cc1)NCC1CCOCC1` (stereo unspecified), the Potency result is “inactive”. Consider `C=CCOc1ccc(/C=C/C(=O)OCC(=O)NC2CCCCCC2)cc1`, for which the Potency result is “inactive”. `CN(C)CCCNC(=O)c1cc(C(=O)Cc2ccc(Cl)cc2)c[nH]1`: the Potency entry was “inactive”. For `COc1cc(OC)c2ccc(=O)oc2c1C(CCN1CCN(c2ccccc2)CC1)c1ccc2c(c1)OCO2` (stereo unspecified), the Potency is 23.1 µM (active). Turning to `CCN(CC)CCNC(=O)CN1N=C(c2ccc(OC)cc2)CCC1=O`, the Potency result was “inactive”.

Regarding `Cc1nnc(C(=O)NC(C)(C)c2nc(C(=O)NCc3ccc(F)cc3)c(O)c(=O)n2C)o1`, the Potency entry was “inactive”.

Take `Cc1cccc(NC(=O)Cn2c(=O)n(CCC(C)C)c(=O)c3cccnc32)c1`: the Potency result was “inactive”. With `CCN(CC(=O)Nc1ccc(S(=O)(=O)N2CCCC2)cc1)CC(=O)Nc1cccc(OC)c1`, the Potency result was “inactive”. For the compound `Cc1ccc2nc(-c3ccc(O)cc3)c(Nc3ccc4c(c3)OCO4)n2c1`, the Potency is 23.1 µM (active). Take `COc1cc(C(=O)N2CCOCC2)cc(OC)c1OC`: the Potency entry was “inactive”.
